Test results taken from PubChem BioAssay (Tox21).
“And” between values parts separate entries of the source, which are not always exact repeats. Equal values may be shown once. Results filed as inconclusive are left out. A call without a number means that no potency is given here. The source made the active and inactive calls. Unless noted, calls come from the whole dose curve.

test: qHTS assay to identify small molecule agonists of the NFkB signaling pathway (AID 1159509; active = well fitted curve in the direction sought with a large enough effect in the signal ratio in the repeat runs, not every such curve was filed as active; the % refers to the signal ratio); conditions: NFkB-bla ME-180 cells, beta-lactamase FRET ratio, 5 h; series mostly up to 61 µM
Summary of the method: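 Beta-lactamase reporter assay run in quantitative high-throughput format on an NF-kB-responsive ME-180 line, with 5 hr compound treatment and a FRET-based blue/green fluorescence readout.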

SMILES	outcome
C#C[C@]1(O)CC[C@H]2[C@@H]3CCC4=Cc5oncc5C[C@]4(C)[C@H]3CC[C@@]21C	inactive
c1ccc2sc(SSN3CCOCC3)nc2c1	inactive
Nc1ncn([C@@H]2O[C@H](CO)[C@@H](O)[C@H]2O)c(=O)n1	inactive
CN(C)c1nc(N(C)C)nc(N(C)C)n1	inactive
CN(C)CCN(Cc1cccs1)c1ccccn1	inactive
CC(C)(C)NC(=O)[C@H]1CC[C@H]2[C@@H]3CC[C@H]4NC(=O)C=C[C@]4(C)[C@H]3CC[C@]12C	inactive
CCCCC(CC)COCC1CO1 (centres undefined)	inactive
COC(=O)Nc1nc2ccc(S(=O)c3ccccc3)cc2[nH]1 (centres undefined)	inactive
CC(=O)Oc1ccccc1C(=O)Nc1ncc([N+](=O)[O-])s1	inactive
c1cc(-c2ccncc2)ccn1	inactive
OC[C@H]1O[C@@H]2O[C@H]3[C@H](O)[C@@H](O)[C@@H](O[C@H]4[C@H](O)[C@@H](O)[C@@H](O[C@H]5[C@H](O)[C@@H](O)[C@@H](O[C@H]6[C@H](O)[C@@H](O)[C@@H](O[C@H]7[C@H](O)[C@@H](O)[C@@H](O[C@H]8[C@H](O)[C@@H](O)[C@@H](O[C@H]1[C@H](O)[C@H]2O)O[C@@H]8CO)O[C@@H]7CO)O[C@@H]6CO)O[C@@H]5CO)O[C@@H]4CO)O[C@@H]3CO	inactive
NC=O	inactive
COC(=O)C1=C(C)NC(C)=C(C(=O)OCCN(C)Cc2ccccc2)C1c1cccc([N+](=O)[O-])c1 (centres undefined)	inactive
c1ccc2cc(Nc3ccc(Nc4ccc5ccccc5c4)cc3)ccc2c1	inactive
O=C(Nc1ccc(Cl)cc1)Nc1ccc(Cl)c(Cl)c1	inactive
COC(C)COC(C)COC(C)CO (centres undefined)	inactive
CC(=O)CC/C=C(\C)CCC=C(C)C	inactive
Nc1ccc(Nc2ccccc2)cc1	inactive

SMILES	outcome
OCCO	inactive
O=C1OC2(c3cc(Br)c(O)c(Br)c3Oc3c2cc(Br)c(O)c3Br)c2c(Cl)c(Cl)c(Cl)c(Cl)c21	inactive
CCCCOCCOCCO	inactive
COc1ccc(C(=O)CC(=O)c2ccc(C(C)(C)C)cc2)cc1	inactive
CCC(C)c1ccccc1O (centres undefined)	inactive
Nc1ccccc1N	inactive
OC1CCCCCCCCCCC1	inactive
CCCCc1oc2ccccc2c1C(=O)c1cc(I)c(OCCN(CC)CC)c(I)c1	inactive
Cc1c(OCC(F)(F)F)ccnc1CS(=O)c1nc2ccccc2[nH]1 (centres undefined)	inactive
O=C(c1ccccc1)c1ccccc1O	inactive
O=CCCCC=O	inactive
NNc1ccc(C(=O)O)cc1	inactive
O=Cc1ccccc1O	inactive
Cc1cccc(N(C)C(=S)Oc2ccc3ccccc3c2)c1	inactive
Cc1cc2nc3c(=O)[nH]c(=O)nc-3n(C[C@H](O)[C@H](O)[C@H](O)CO)c2cc1C	inactive
COc1cccc2c1C(=O)c1c(O)c3c(c(O)c1C2=O)C[C@@](O)(C(=O)CO)C[C@@H]3O[C@H]1C[C@H](N)[C@H](O)[C@H](C)O1	inactive
CN(C)C(=N)N=C(N)N	inactive
CC(=O)O[C@]1(C(C)=O)CC[C@H]2[C@@H]3C=C(Cl)C4=CC(=O)[C@@H]5C[C@@H]5[C@]4(C)[C@H]3CC[C@@]21C	inactive

test: qHTS assay to identify small molecule agonists of the NFkB signaling pathway - cell viability counter screen (AID 1159515); conditions: NFkB-bla ME-180 viability, CellTiter-Glo luminescence, 5 h; series mostly up to 61 µM; note: nearly all actives have a fitted effect of over 55% in size; note: potency is the fitted concentration of half-maximal effect
Summary of the method: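 ME-180 NFkB-bla cells, 2,000/well; overnight attach; compound 5 hr, 37 C/5% CO2; LiveBLAzer substrate 1.5 hr RT; then CellTiter-Glo in same wells, 30 min RT, luminescence read.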

SMILES	Potency
c1ccc2sc(SSN3CCOCC3)nc2c1	inactive
Nc1ncn([C@@H]2O[C@H](CO)[C@@H](O)[C@H]2O)c(=O)n1	inactive
CN(C)c1nc(N(C)C)nc(N(C)C)n1	inactive
CN(C)CCN(Cc1cccs1)c1ccccn1	inactive
CC(C)(C)NC(=O)[C@H]1CC[C@H]2[C@@H]3CC[C@H]4NC(=O)C=C[C@]4(C)[C@H]3CC[C@]12C	inactive
CCCCC(CC)COCC1CO1 (centres undefined)	inactive
COC(=O)Nc1nc2ccc(S(=O)c3ccccc3)cc2[nH]1 (centres undefined)	inactive
CC(=O)Oc1ccccc1C(=O)Nc1ncc([N+](=O)[O-])s1	inactive
c1cc(-c2ccncc2)ccn1	inactive
OC[C@H]1O[C@@H]2O[C@H]3[C@H](O)[C@@H](O)[C@@H](O[C@H]4[C@H](O)[C@@H](O)[C@@H](O[C@H]5[C@H](O)[C@@H](O)[C@@H](O[C@H]6[C@H](O)[C@@H](O)[C@@H](O[C@H]7[C@H](O)[C@@H](O)[C@@H](O[C@H]8[C@H](O)[C@@H](O)[C@@H](O[C@H]1[C@H](O)[C@H]2O)O[C@@H]8CO)O[C@@H]7CO)O[C@@H]6CO)O[C@@H]5CO)O[C@@H]4CO)O[C@@H]3CO	inactive
NC=O	inactive
COC(=O)C1=C(C)NC(C)=C(C(=O)OCCN(C)Cc2ccccc2)C1c1cccc([N+](=O)[O-])c1 (centres undefined)	inactive
c1ccc2cc(Nc3ccc(Nc4ccc5ccccc5c4)cc3)ccc2c1	inactive
O=C(Nc1ccc(Cl)cc1)Nc1ccc(Cl)c(Cl)c1	inactive
COC(C)COC(C)COC(C)CO (centres undefined)	inactive
CC(=O)CC/C=C(\C)CCC=C(C)C	inactive
Nc1ccc(Nc2ccccc2)cc1	inactive
Nc1ncnc2nc[nH]c12	inactive
OCCO	inactive

SMILES	Potency
O=C1OC2(c3cc(Br)c(O)c(Br)c3Oc3c2cc(Br)c(O)c3Br)c2c(Cl)c(Cl)c(Cl)c(Cl)c21	inactive
CCCCOCCOCCO	inactive
Cc1c(C(N)=O)cc([N+](=O)[O-])cc1[N+](=O)[O-]	inactive
COc1ccc(C(=O)CC(=O)c2ccc(C(C)(C)C)cc2)cc1	inactive
CCC(C)c1ccccc1O (centres undefined)	inactive
Nc1ccccc1N	inactive
CC(=O)C1(C)CC2=C(CCCC2(C)C)CC1C (centres undefined)	inactive
OC1CCCCCCCCCCC1	inactive
CCCCc1oc2ccccc2c1C(=O)c1cc(I)c(OCCN(CC)CC)c(I)c1	31.1 µM (active) and 26.8 µM (active)
Cc1c(OCC(F)(F)F)ccnc1CS(=O)c1nc2ccccc2[nH]1 (centres undefined)	inactive
O=C(c1ccccc1)c1ccccc1O	inactive
O=CCCCC=O	inactive
NNc1ccc(C(=O)O)cc1	inactive
O=Cc1ccccc1O	inactive
Cc1cccc(N(C)C(=S)Oc2ccc3ccccc3c2)c1	inactive
Cc1cc2nc3c(=O)[nH]c(=O)nc-3n(C[C@H](O)[C@H](O)[C@H](O)CO)c2cc1C	inactive
COc1cccc2c1C(=O)c1c(O)c3c(c(O)c1C2=O)C[C@@](O)(C(=O)CO)C[C@@H]3O[C@H]1C[C@H](N)[C@H](O)[C@H](C)O1	inactive
CN(C)C(=N)N=C(N)N	inactive
CC(=O)O[C@]1(C(C)=O)CC[C@H]2[C@@H]3C=C(Cl)C4=CC(=O)[C@@H]5C[C@@H]5[C@]4(C)[C@H]3CC[C@@]21C	inactive
